Our source for the GFP response vs DMSO values is PubChem BioAssay AID504340 (NMMLSC, 2011).

Structures are written as SMILES. A number with no mark means an inactive call.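 The calls were made as follows: active = GFP response above 150% of the DMSO control; inconclusive = Under 70 cell events counted for a yeast strain; inactive = the rest.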

A short description of the assay: yeast TOR pathway CIT2-GFP reporter retest – flow cytometry, third cherry pick, single plex, confirmation (AID 504340).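 Also: median GFP fluorescence over all cells with no mother versus daughter split; sample signal as a ratio to the plate DMSO mean so 100% equals DMSO.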 As to conditions: S. cerevisiae CIT2-GFP strain, 3 h, at 10 µM, hits give high values. Background: Flow cytometry measures light scatter and fluorescence of single cells or particles in a stream.
Turning to `CN1CCN(c2ncnc3ccc(Br)cc23)CC1`, the GFP response vs DMSO is 103%.

As to `CCN1CCN(c2ncnc3ccc(Br)cc23)CC1`, the GFP response vs DMSO is 109%. On to `Cc1ccc2c(c1N)C(=O)c1ccccc1C2=O`, for which the GFP response vs DMSO is 109%. For `C/C(O)=C(\C#N)C(=O)Nc1cc(Br)ccc1Br`, the GFP response vs DMSO is 116%. As to `CN(C)C(=O)Oc1ccc(Cl)c2cccnc12`, the GFP response vs DMSO is 104%. Next, `CN(C)C(=O)Oc1ccnc2cc(Cl)ccc12`: 106%.
